Here are results for 45 compounds from ChEMBL document CHEMBL3988442, “University of Dundee, Small-Polar-MMV Screening Library” (2021).

Test [1] deals with T1, Aspartate--tRNA(Asp/Asn) ligase (Mycobacterium tuberculosis (strain ATCC 25618 / H37Rv)) (UniProt P9WFW3).
T1 sequence (whole entry): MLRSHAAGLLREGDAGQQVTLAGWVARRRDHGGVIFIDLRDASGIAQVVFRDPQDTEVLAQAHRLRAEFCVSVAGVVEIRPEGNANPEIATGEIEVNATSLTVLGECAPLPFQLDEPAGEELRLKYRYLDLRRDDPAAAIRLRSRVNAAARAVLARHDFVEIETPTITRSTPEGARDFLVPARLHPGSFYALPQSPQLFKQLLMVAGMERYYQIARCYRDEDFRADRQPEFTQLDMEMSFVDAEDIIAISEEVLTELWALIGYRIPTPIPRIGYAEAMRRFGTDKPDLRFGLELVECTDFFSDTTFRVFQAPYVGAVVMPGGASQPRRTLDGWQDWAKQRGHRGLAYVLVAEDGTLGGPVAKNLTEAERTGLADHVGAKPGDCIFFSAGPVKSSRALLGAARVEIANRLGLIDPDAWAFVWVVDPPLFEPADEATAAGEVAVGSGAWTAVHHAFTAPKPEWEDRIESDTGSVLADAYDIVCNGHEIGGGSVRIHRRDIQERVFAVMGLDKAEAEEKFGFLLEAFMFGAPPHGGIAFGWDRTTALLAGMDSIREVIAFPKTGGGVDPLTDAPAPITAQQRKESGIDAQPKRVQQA
In words: Assay for Asp RNA synthetase-1 from Mycobacterium tuberculosis. Further details: scale not given: direction of the effect not stated beside the values. It is filed as functional. To be noted: 30 µM.

The target in test [2] is Shiga toxin 2 (Escherichia coli O157:H7) (UniProt P09385+P09386). Briefly: E. coli 0.157:H7 Shiga Toxin SOP - stx2 screening assay. It is filed as functional. Further details: scale not given: direction of the effect not stated beside the values. To be noted: 30 µM.

For `Cc1cnc(N2CCCC3(CCN(Cc4csc(C)n4)C3=O)C2)nc1` (stereo not given), the Percent Effect in test [1] is 6.32%; in test [2], -0.084%.

`O=C(NCCOc1ccc(Cl)cc1)N1CCS(=O)(=O)CC1`: the Percent Effect in test [1] was -4.21%; in test [2], 5.32%.

For the compound `O=c1nc(SCc2cccnc2)c2c(n1CCO)CCC2`, the Percent Effect in test [1] was -12%; in test [2] it was 13.4%.

Take `Cc1occc1C(=O)NCc1ccc(N2CCCC(C(N)=O)C2)cc1` (stereo not given): the Percent Effect was 1.75% in test [1] and -14.7% in test [2].

In the case of `CCN1CCN(S(=O)(=O)c2ncn(C)c2Cl)CC1`, the Percent Effect in test [1] was -2.51%; in test [2] it was -7.16%.

Take `CN(C)C(=O)C1CN(Cc2cscn2)CCN(S(C)(=O)=O)C1` (stereo not given): the Percent Effect in test [1] is 0.521%; in test [2], -12.3%.

On to `Cc1nnc(NC(=O)CN(C)CC2CCCN2c2cccnn2)s1` (stereo not given), for which the Percent Effect in test [1] was 0.577%; in test [2] it was -34.1%.

Consider `Cc1ccn(CCC(=O)N2CCOC(c3nc(-c4cccs4)no3)C2)n1` (stereo not given), for which the Percent Effect was -0.897% in test [1] and 37.2% in test [2].

On to `CC(=O)c1cccc(OCCCC(=O)N(C)Cc2cccc(O)c2)c1`, for which the Percent Effect in test [1] is -2.31%; in test [2] it was -20.2%.

On to `CC(C)c1nnc2n1CCN(C(=O)c1ccnc(N(C)C)c1)C2`, for which the Percent Effect in test [1] was -5.48%; in test [2], -7.07%.

On to `c1cc(CNCC2OCCc3cn(CC4CCOCC4)nc32)ccn1` (stereo not given), for which the values for the Percent Effect in test [1] and in test [2] were 4.2% and -5.21%, respectively.

With `CS(=O)(=O)NC[C@@H]1OC[C@H]2CN(C(=O)c3ccc[nH]3)CC[C@H]21`, the values for the Percent Effect in test [1] and in test [2] were 3.32% and 0.898%, respectively.

On to `Cc1ccc(-c2nc(CNCCn3cccn3)cs2)o1`, for which the Percent Effect was -0.233% in test [1] and 13% in test [2].

As to `Cc1ccc(OC2(C(=O)O)CCN(C(=O)c3ccc(F)cc3)CC2)cn1`, the values for the Percent Effect in test [1] and in test [2] were -4.69% and 10.4%, respectively.

In the case of `Cc1cc(S(=O)(=O)N2CCC(S(C)(=O)=O)CC2)ccc1F`, the Percent Effect in test [1] is 1.15%; in test [2] it was -4.34%.

As to `COc1ccc(OC)c(CCNC(=O)NC(C)Cn2ccnc2)c1` (stereo not given), the Percent Effect was -6.68% in test [1] and 31% in test [2].

For the compound `CCCc1cc(=O)n(CC(N)=O)c(-n2nc(C)cc2C)n1`, the Percent Effect in test [1] is 3.6%; in test [2], -3.82%.

As to `COc1ccc(C2CC(=O)Nc3c2nc2n3CCCC2)cc1O` (stereo not given), the Percent Effect in test [1] was -2%; in test [2], -3.52%.

On to `O=C(Cn1cccn1)NCC1(c2ccccc2)CC1`, for which the Percent Effect was -2.68% in test [1] and 16.1% in test [2].

As for `CN1CCC/C1=N\S(=O)(=O)c1ccc(NC(=O)CCc2cccs2)cc1`, the Percent Effect in test [1] is 1.3%; in test [2], -144%.

Consider `Cc1csc(N2CCN(C(=O)Cc3ccc(C)s3)CC2)n1`, for which the Percent Effect in test [1] was -4.4%; in test [2], 12.2%.

As for `COc1ccc(COCC(O)CNC(=O)c2cnc(C)cn2)cc1` (stereo not given), the values for the Percent Effect in test [1] and in test [2] were 0.509% and -32.5%, respectively.

Take `Cc1cc(C)nc(CCNC(=O)[C@H]2CNC[C@@H](C(=O)N3CCCC3)C2)n1`: the results for the Percent Effect in test [1] and in test [2] were -2.14% and -37.4%, respectively.

With `COc1cccc(CNC(=O)N2CCN(Cc3cc(C)on3)CC2)c1`, the Percent Effect in test [1] is -2.94%; in test [2], 4.64%.

Turning to `O=C(Cn1c(=O)n(Cc2ccco2)c2ncccc21)Nc1ccccn1`, the Percent Effect came out at 8.2% in test [1] and 3.73% in test [2].

In the case of `Cc1nn(C)c(C)c1CNC1CCOc2ccccc21` (stereo not given), the results for the Percent Effect in test [1] and in test [2] were -0.466% and 8.07%, respectively.

`CCc1nc(C2CCCN(C(=O)c3cccc4cn[nH]c34)C2)no1` (stereo not given): the results for the Percent Effect in test [1] and in test [2] were 4.75% and 29.8%, respectively.

In the case of `O=C(CCCNc1ncccn1)N1CCCC(n2cccn2)C1` (stereo not given), the Percent Effect stood at 3.16% in test [1] and 1.16% in test [2].

In the case of `Cc1cccc(CN2CCc3ncnc(C)c3CC2)n1`, the Percent Effect in test [1] was -0.616%; in test [2], -16.2%.

On to `Cc1cccnc1NC(=O)CC1(Cn2cnnn2)CCCCC1`, for which the Percent Effect in test [1] came to 7.1%; in test [2] it was 2.81%.

`Cn1cc(C(=O)CC2CCCN2C(=O)c2cncc3ccccc23)cn1` (stereo not given): the Percent Effect in test [1] is -4.82%; in test [2] it was -3.94%.

For `CCCOCC(=O)NS(=O)(=O)c1ccc2c(c1)OCCCO2`, the Percent Effect in test [1] came to 1.8%; in test [2], 17.6%.

As to `Cc1nccc([C@H]2C[C@@H]3CCN(S(=O)(=O)N(C)C)C[C@H]3O2)n1`, the values for the Percent Effect in test [1] and in test [2] were 1.71% and 6.66%, respectively.

For the compound `Cc1ccc(Cl)cc1N1CCC(CNC(=O)CCn2ccnn2)C1` (stereo not given), the Percent Effect in test [1] was 2.9%; in test [2], -49.4%.

For `COCCN1CCC(CNC(=O)C2(c3cc(C)cc(C)c3)CCC2)C1` (stereo not given), the Percent Effect in test [1] is -0.337%; in test [2], 20.8%.

`O=C(NCCCn1cncn1)NCC(c1ccccc1)N1CCCC1` (stereo not given): the Percent Effect in test [1] is 0.0576%; in test [2], -13%.

As to `Cc1nc(CN2CCO[C@@H]3CN(C(=O)NC(C)C)CC[C@@H]3C2)cs1`, the Percent Effect is 3.49% in test [1] and -4.73% in test [2].

For `O=C(Cc1ccc(F)cc1)N1CCn2cc(Cn3cccn3)nc2C1`, the Percent Effect in test [1] was determined as 5%; in test [2], 5.65%.

As to `COc1ccccc1NC(=O)NCC(O)(c1ccccc1)C1CC1` (stereo not given), the Percent Effect is -6.53% in test [1] and -12.2% in test [2].

For `CN(C(=O)Cc1c[nH]c2ccccc12)C1CCN(c2ccccn2)CC1`, the Percent Effect is -1.54% in test [1] and 5.44% in test [2].

As for `CCS(=O)(=O)c1ccccc1C(=O)NCc1ccnc(N(C)C)c1`, the Percent Effect in test [1] is -3.31%; in test [2], -44.7%.

As to `O=C(c1ccco1)N1CCCC1C1CCN(Cc2ccccc2)CC1` (stereo not given), the Percent Effect in test [1] is 4.64%; in test [2] it was -11.3%.

Consider `CN(C)C(=O)N1C[C@H](Oc2ccccn2)[C@H]2OCCC[C@H]21`, for which the Percent Effect in test [1] was 2.67%; in test [2], -3.38%.

For the compound `CCC1=N[C@@]2(CC[C@@H]3CN(S(=O)(=O)CC)C[C@@H]32)C(=O)N1CC(C)C`, the figures for the Percent Effect in test [1] and in test [2] were 2.06% and -9.69%, respectively.

On to `CCc1noc(C)c1C(=O)N1CCCC1Cn1nc(C)cc1C` (stereo not given), for which the Percent Effect in test [1] amounted to 0.674%; in test [2], 27.6%.
